The source of these data is PubChem BioAssay (NCATS).

Structures are written as SMILES. Several values for one entry are separate records, joined by “and”; a condition that tells them apart may be missing. Equal values may be shown once. Results filed as inconclusive are left out. A number with no mark means an inactive call. Calls follow the shape of the dose curve; as a rule, active = well fitted curve in the direction sought with a large enough effect in the signal ratio, with a control signal flat; inconclusive = small, poorly fitted or top-dose-only effect, or a change in a side signal; inactive = no such curve, though single readings can be large or run the other way; the % refers to the signal ratio.

The target of this assay is Glucocorticoid receptor (Homo sapiens) (UniProt P04150). Kind of assay: qHTS assay for small molecule agonists of glucocorticoid receptor signaling (AID 588532). As to conditions: HeLa MMTV-bla, beta-lactamase ratio, agonist, 18 h; hits give high values; percent of dexamethasone control, DMSO zero. An excerpt: NIH Chemical Genomics Center [NCGC] U.S. Environmental Protection Agency [EPA] National Institutes of Environmental Health Sciences [NIEHS] National Toxicology Program [NTP] NCGC Assay Overview The Glucocorticoid receptor (GR), a nuclear receptor subfamily member and its natural ligands includes […] etc. The GR is a validated drug target for inflammation. GR ligands such as dexamethasone are clinically available as anti-inflammatory drugs. Glucocorticoids implicate role in carbohydrate, protein and lipid metabolisms and programmed cell death. They are also a component of many chemotherapy regimens for the treatment of leukemias, lymphomas, and myelomas because of their role in the induction of apoptosis.
Chain of Glucocorticoid receptor (Homo sapiens) (P04150 whole entry, looked up): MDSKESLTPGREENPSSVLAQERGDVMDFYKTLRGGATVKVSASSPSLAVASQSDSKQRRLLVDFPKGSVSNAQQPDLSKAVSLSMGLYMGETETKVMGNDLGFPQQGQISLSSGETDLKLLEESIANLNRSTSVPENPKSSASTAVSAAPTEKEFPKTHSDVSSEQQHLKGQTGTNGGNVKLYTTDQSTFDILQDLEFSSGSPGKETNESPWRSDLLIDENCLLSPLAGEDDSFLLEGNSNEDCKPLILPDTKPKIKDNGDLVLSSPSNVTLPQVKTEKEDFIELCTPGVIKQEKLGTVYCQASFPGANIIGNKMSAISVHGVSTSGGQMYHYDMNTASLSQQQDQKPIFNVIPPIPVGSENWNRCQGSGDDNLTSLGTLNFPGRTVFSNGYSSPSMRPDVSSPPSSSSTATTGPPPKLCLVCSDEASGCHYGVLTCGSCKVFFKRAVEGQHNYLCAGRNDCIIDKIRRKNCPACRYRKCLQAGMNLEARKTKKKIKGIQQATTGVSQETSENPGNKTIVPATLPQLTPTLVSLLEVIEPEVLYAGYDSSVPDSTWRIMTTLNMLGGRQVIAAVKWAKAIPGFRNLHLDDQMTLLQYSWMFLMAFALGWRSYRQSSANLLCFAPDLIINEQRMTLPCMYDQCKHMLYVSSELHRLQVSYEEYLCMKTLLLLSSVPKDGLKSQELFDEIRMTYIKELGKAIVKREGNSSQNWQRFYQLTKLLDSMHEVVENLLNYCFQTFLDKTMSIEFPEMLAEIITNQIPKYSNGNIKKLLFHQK
NCGC Assay Protocol Summary Using a beta-lactamase reporter-gene under control of glucocorticoid response element (GRE), a cell-based assay [CellSensor MMTV-bla HeLa cell line assay developed by Invitrogen] was used to measure GR ligands signaling. CellSensor MMTV-bla HeLa cells were used with assay medium containing 1% charcoal/dextran treated FBS, 0.1 mM NEAA, 1 mM sodium pyruvate and 25mM HEPES. The assay was performed in clear bottom black Greiner 1536-well plates. Dexamethasone and Mifepristine were used in the screen as agonist and antagonist positive controls respectively. Library compounds were measured for their ability to stimulate the reporter gene activity. Compounds were screened in a titration series in 1536-well format. The fluorescence intensity (405 nm excitation, 460/530 nm emission) was measured using an EnVision plate reader. Data was normalized relative to Dexamethasone control (0.1 uM, 100%), and DMSO only wells (basal, 0%). Concentration-response titration points for each compound were fitted to the Hill equation yielding concentrations of half-maximal stimulation (EC50) and maximal response (efficacy) values. qHTS protocol for GR beta-lactamase assay in agonist mode [Step] [Parameter] [Value] [Description] 1. Reagent; 6 uL; 1500 cells/well 2. Incubation; 37 C for 3-5 hrs 3. Compounds; 23 nL; 0.59 nM to 92 uM 4. Controls (Dexamethasone); 23 nL, - One column with dose response, start 4.6uM, 1:3 dilutions in duplicates - Final concentrations of 0.1 uM and 2 nM in two columns 5. Incubation; 37 C for 18 hrs 6. Detection reagent; 1 uL of CCF4-dye 7. Incubation; RT for 2 hrs 8. Detection; Fluorescence; Envision plate reader
In general terms: In qHTS, concentration-response curves come from the screen itself.
Regarding `Cc1ccc(S(=O)(=O)NC2CCCCC2)cc1`, the activation was -3.36%. To `CC(CCl)OC(C)CCl` (stereo not given) belongs 1.48%; to `CC(N)CN` (stereo not given), -2.03%; to `Nc1nc2ccccc2[nH]1`, 0.673%. `CCOCC(=O)O`: the activation was 2.71%. On to `NC(=O)CCCCC(N)=O`, for which the activation was -2.82%.

On to `CC(C)=C1CCC(C)CC1=O` (stereo not given), for which the activation was -0.919%.

As to `O=C(O)c1cc(Cl)cc(Cl)c1`, the activation was -5.57%.

With `O=C1CCCCC1`, the activation is -2.34%. Turning to `Cc1cc(C2(c3cc(C)c(O)cc3C)OS(=O)(=O)c3ccccc32)c(C)cc1O`, the activation was 3.46%.

Consider `CCCCCCCCCCCCOCC1CO1` (stereo not given), for which the activation was 7.49%. To `O=C1OC(=O)c2c(Br)c(Br)c(Br)c(Br)c21` belongs -2.08% and -7.32%; to `CC#N`, -2.4%; to `OC(CCl)CCl`, 14.2%.

On to `CCC(=O)/C=C/C1C(C)=CCCC1(C)C` (stereo not given), for which the activation is -2.65%. On to `COC(=O)CCC(=O)OC`, for which the activation is -3.79%.

As for `Cc1cc(C)cc(N)c1`, the activation was -0.353%. To `CC(=C/C=C/C(C)=C/C=C/C=C(C)/C=C/C=C(C)/C=C/C(=O)O)/C=C/C(=O)O` belongs -6.11%; to `Nc1nc(CC(=O)O)cs1`, 1.59%.

In the case of `O=[N+]([O-])c1ccc(CCO)cc1`, the activation was -5.66%. To `CC(=O)c1nccs1` belongs -5.55%; to `CCCC(C)CO` (stereo not given), 0.0234%; to `O=C(O)CCSSCCC(=O)O`, -5.98%.

As to `CC(=O)c1cccc([N+](=O)[O-])c1`, the activation is 1.38%.

With `CCNS(=O)(=O)c1ccc(C)cc1`, the activation is -0.758%. With `O=C(O)c1ccccc1C(=O)O`, the activation was -4.91%. As for `CC(C)N(C)C`, the figure is 0.0793%; as for `N#Cc1ccccc1`, 4.79%; as for `CCCCC(CC)COCC1CO1` (stereo not given), -12.2%. As for `Cc1ccc2nc(-c3ccc(N)cc3)sc2c1S(=O)(=O)O`, the figure is 22.8%. As for `Nc1ccc(Cl)cc1[N+](=O)[O-]`, the figure is -4.92%. Take `CSc1ccc(C=O)cc1`: the activation is -2.41%. As for `CCCCCCC(=O)O`, the figure is 2.07%; as for `c1ccc(Oc2ccccc2)cc1`, 2.66% and -3.4%. For `CCC(C)(C)C(=O)O`, the activation was -7.32%. As for `O=[N+]([O-])c1ccc(Cl)cc1Cl`, the figure is 2.45%; as for `Nc1cc(Cl)c(N)c(Cl)c1`, 0.447%; as for `CC(C)(c1cc(Br)c(OCC(Br)CBr)c(Br)c1)c1cc(Br)c(OCC(Br)CBr)c(Br)c1` (stereo not given), 11.6%.

On to `C=CCCC`, for which the activation was 5.54%.

On to `Cc1ccc2ncccc2c1`, for which the activation is 6.61%.
